This excerpt belongs to a sample that is enriched for hits.
AmpC inh detg – qHTS Inhibitors of AmpC Beta-Lactamase (assay with detergent); Potency, µM (highest dose often 114 µM), most hits filed as inhibitors; AmpC hydrolysis of nitrocefin, absorbance 480 nm, 0.01% Triton; actives 0.041% (n = 370,000); also: nearly all actives have a fitted effect of over 25% in size
Target sequence (P00811 whole entry, looked up): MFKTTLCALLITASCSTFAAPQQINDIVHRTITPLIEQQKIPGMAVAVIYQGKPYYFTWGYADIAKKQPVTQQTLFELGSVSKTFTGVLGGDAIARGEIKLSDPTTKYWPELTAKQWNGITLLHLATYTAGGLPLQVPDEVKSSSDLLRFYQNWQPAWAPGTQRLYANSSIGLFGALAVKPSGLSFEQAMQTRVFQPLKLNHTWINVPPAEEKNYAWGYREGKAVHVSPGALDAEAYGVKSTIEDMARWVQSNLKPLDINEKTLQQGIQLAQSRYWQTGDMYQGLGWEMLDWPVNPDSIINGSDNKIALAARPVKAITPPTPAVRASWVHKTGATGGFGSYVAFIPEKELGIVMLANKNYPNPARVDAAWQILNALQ
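20 mM phosphate pH 7.0 + 0.01% (detergent screen) or 0.0001% Triton X-100; 5.3 nM AmpC reagent; cpd preinc 15 min RT; nitrocefin (800 uM stock) to start; A480 q20 s × 4 min; Activity was normalised to no-enzyme and no-compound control wells.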
CHX counter – Cycloheximide Counterscreen for Small Molecule Inhibitors of Shiga Toxin; cell reporter, cycloheximide protein synthesis inhibition counterscreen; max response, %; actives 12% (n = 300,000); in the data active = max response mostly above about 13%, no sharp cut-off; inactive = mostly below about 14%; also: read at 38.3 µM for the half of the compounds with a filed dose
AMA1-RON2 inh – qHTS for Inhibitors of AMA1-RON; Towards Development of Antimalarial Drug Lead: Primary Screen. Plasmodium falciparum AMA1 (3D7) - RON2 peptide interaction. AlphaScreen AMA1-biotinylated RON2 peptide binding. Potency, µM (highest dose often 58.2 µM), most hits filed as inhibitors. actives 0.2% (n = 360,000). AID 720542, 2013; also: nearly all actives have a fitted effect of over 45% in size
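AMA1 (3D7) with his tag at 25 nM final met compounds first, then biotinylated RON2 peptide at 25 nM; detection used donor plus acceptor beads, 10 µg/mL apiece, read by AlphaScreen after 30 min at room temperature.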
AmpC no deterg – qHTS Inhibitors of AmpC Beta-Lactamase (assay without detergent). AmpC nitrocefin hydrolysis, absorbance 480 nm, 0.0001% Triton. AID 485341, 2010. Potency, µM (highest dose often 57.1 µM), actives largely listed as inhibitors. actives 0.52% (n = 330,000); also: nearly all actives have a fitted effect of over 20% in size
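AmpC (5.3 nM in the dispensed reagent) in 20 mM phosphate pH 7.0 with 0.01% (detergent screen) or 0.0001% Triton X-100 was preincubated with compounds for 15 min at room temperature. Nitrocefin was then added from an 800 uM solution, and hydrolysis was followed at 480 nm.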
SARS PLpro yeast – qHTS of Yeast-based Assay for SARS-CoV PLP; S. cerevisiae expressing SARS-CoV PLpro, growth rescue; Potency, µM (top dose mostly 32.9 µM), usual class: activators; actives 0.19% (n = 330,000); AID 485353, 2010; calls by dose curve; also: nearly all actives have a fitted effect of over 55% in size
Shiga inhibitor – A qHTS for Small Molecule Inhibitors of Shiga Toxin; Vero cells, Shiga toxin protein synthesis inhibition reporter; inhibition, % at 38.7 µM; actives 9.2% (n = 290,000); AID 2315, 2010; in the data active = inhibition mostly above about 28%, no sharp cut-off; inactive = mostly below about 43%
A number is an active result; . = inactive; ? = inconclusive; / = no result given; [ ] = dose if it differs, or a comment. Unless noted, calls follow the shape of the dose curve; as a rule, active = well fitted curve in the direction sought with a large enough effect; inconclusive = small, poorly fitted or top-dose-only effect, or another doubt; inactive = no such curve, though single readings can be large; an effect the other way counts as inactive or inconclusive.

SMILES	AmpC inh detg	CHX counter	AMA1-RON2 inh	AmpC no deterg	SARS PLpro yeast	Shiga inhibitor
CCOC(=O)c1ccccc1NC(=O)C1CC(=O)N(C(C)(C)C)C1 (configuration not stated)	?	.	.	.	.	/
CCCCSc1nc2c(cc1C#N)CCC2	.	12	.	.	.	.
O=c1c2ccccc2nnn1CSc1nnc2sc3ccccc3n12	.	38	/	.	.	79
CSc1nnc(-c2ccccc2Cl)o1	.	29	.	.	.	88
COc1ccc(C(=O)N2CCN(Cc3ccccn3)CC2)cc1	.	.	.	.	.	.
O=C(Nc1nnc(Cc2ccccc2)s1)C1CCC1	.	.	.	.	.	.
C=C(C)CSc1nnc([C@@H](N)Cc2ccccc2)o1	.	17.9	.	.	.	.
COc1cc([N+](=O)[O-])ccc1NC(=O)Nc1ccc2c(c1)OCCO2	.	.	.	.	.	.
Cc1c(C(=O)OCC(=O)N(C)c2ccccc2)oc2ccccc12	.	28	.	.	.	50
Cc1ccc(Nc2cc(C)nc(-c3ccccc3O)n2)cc1	?	28.9	.	.	.	94.6
COc1cccc(N=Cc2nc(-c3ccccc3)oc2OC(C)=O)c1	.	.	.	.	.	48
COc1cc(NC(=O)c2cc3cc4cc(OC)ccc4nc3o2)cc(OC)c1	.	/	/	/	/	/
Cc1nc(N2CCN(c3ccccc3F)CC2)[nH]c(=O)c1C	.	.	.	.	.	.
O=[N+]([O-])c1ccc(NC(=S)N2CCCC2)cc1	.	.	.	.	.	.
O=S(=O)(NC1=NCCCCC1)c1ccc2ccccc2c1	.	23	.	.	.	.
CCCCN=C(Nc1ccc(Cl)cc1)c1cccnc1	.	.	.	.	.	.
N#CCSc1nnc(-c2ccc3c(c2)OCO3)o1	.	14	.	.	.	24
O=C(Nc1cccc2cccnc12)c1ccc(Br)o1	.	25.5	.	.	.	.
COC(CN1CCc2c(C)nc3c(C#N)cnn3c21)OC	.	.	.	.	.	.
CCSc1nnc(NC(=O)C2CCCCC2C(=O)O)s1 (configuration not stated)	.	.	.	.	.	.
O=C(COc1ccc(Br)cc1)N(Cc1ccccc1)c1ccccn1	.	.	.	.	.	52.7
CCc1ccc(OCC(=O)N/N=C/c2ccc(OS(=O)(=O)c3ccc(C)cc3)c(OC)c2)cc1	.	12.8	.	.	.	.
CC(Oc1ccc(Cl)cc1Cl)c1nc(-c2ccc(NC(=O)c3ccco3)cc2)no1 (configuration not stated)	.	71	.	.	.	113
CC(C)(C)C(=O)N1CCN(C(c2ccccc2)c2ccccc2)CC1	.	.	.	.	.	.
Cc1ccc(S(=O)(=O)/N=C2/C=C(Sc3ncn[nH]3)C(=O)c3ccccc32)cc1	.	33	.	.	.	.
SMILES	AmpC inh detg	CHX counter	AMA1-RON2 inh	AmpC no deterg	SARS PLpro yeast	Shiga inhibitor
Cc1nn(-c2ccccc2)c(C)c1/C=N/N1CCN(c2ccccn2)CC1	.	.	.	.	.	.
CC1(C)CC(=O)c2sc(NC(=O)CCS(=O)(=O)c3ccccc3)nc2C1	.	30.2	.	.	.	.
CC(O)[C@H]1CNC(=O)C(=O)N1CC(C)(C)C (some centres not stated)	.	.	.	.	.	.
COc1cc(OC)cc(C(=O)Nc2ccc(NC(=O)c3ccco3)c(C)c2)c1	.	.	.	.	.	.
Oc1ccc(-c2csc(NCc3ccco3)n2)cc1	.	43.6	.	.	.	157.8
O=C(CCSc1ccccc1)NCCSCc1ccco1	.	10.8	.	.	.	.
COc1ccc(C(=O)Nc2cccnc2)cc1	.	.	.	.	.	.
N#CCC(=O)N/N=C\c1cc(Br)ccc1OC/C=C/c1ccccc1	.	26	.	.	.	98
O=c1c2c3c(sc2nnn1CCCCOc1ccc(Cl)cc1)CCCC3	.	/	/	/	/	/
O=C(c1ccco1)N1CCN(Cc2ccc(Cl)cc2)CC1	.	.	.	.	.	.
NC(=O)C1CCN(C(=O)c2ccc3ccccc3c2)CC1	.	17	.	.	.	33
Cc1ccc(C(=O)N(c2ccccn2)C(C)c2ccco2)cc1C (configuration not stated)	?	17.5	.	.	.	.
CCC(=O)N1CCN(c2ccc(NC(=O)c3ccco3)cc2)CC1	.	28	.	.	.	31
c1ccc2c(-n3cccn3)cccc2c1	.	36	.	.	.	83
NC(=O)Nc1ccc(Nc2ccccc2)cc1	.	.	.	.	.	.
N/C(=N\OC(=O)CSc1ccccc1)c1ccc([N+](=O)[O-])cc1	.	46.3	.	.	.	67.3
COc1ccccc1NC(=O)Nc1ccc(C)cn1	?	.	.	.	.	.
CCc1nc2cc(Cl)c(Cl)cc2[nH]1	.	11	.	.	.	.
CCCCN(CC)C(=O)Cn1cc2c(n1)-c1c(oc(C(=O)N3CCCC3)c1C)CC2	.	/	/	/	/	/
Cc1cc(C)cc(NC(=O)Nc2ccc(N3CCCCC3)cc2)c1	.	38	.	16µM	.	.
CC(C)c1ccc(N2C(=O)CC(Sc3ncccn3)C2=O)cc1 (configuration not stated)	.	.	.	.	.	.
O=C(N/N=C/c1ccc2c(c1)OCO2)c1ccc(Cl)cc1Cl	.	15	.	.	.	.
CC1Cn2c(nnc2-c2ccccc2O)S1 (configuration not stated)	?	.	.	.	.	.
CC(C)(C)C1C/C(=C/c2ccccn2)C(=O)/C(=C/c2ccccn2)C1 (configuration not stated)	?	.	.	.	.	.
O=C(Cn1cnc2c(nnn2Cc2ccccc2)c1=O)Nc1ccc2c(c1)OCCO2	.	.	.	.	.	.
SMILES	AmpC inh detg	CHX counter	AMA1-RON2 inh	AmpC no deterg	SARS PLpro yeast	Shiga inhibitor
COc1cc(C(=O)Nc2ccc(N(C)C)cc2)cc(OC)c1OC	?	25	.	.	.	58
S=C(NCCc1ccc(Cl)cc1)NC1CCCCC1	.	56	.	.	.	103
O=C(NCc1ccco1)C1CC(c2ccc(F)cc2)=NO1 (configuration not stated)	.	17	.	.	.	.
Cc1ccc(C(=O)COC(=O)CCCC(=O)Nc2cc(C(F)(F)F)ccc2Cl)cc1C	.	.	.[11.6 µM]	.	.	.
NC(=O)c1cn(-c2ccccc2)nc1-c1cc2ccccc2oc1=O	.	.	.	.	.	.
O=C(N=C1N=C2C=CC=CN2Cc2ccccc21)c1ccc(S(=O)(=O)N2CCCC2)cc1	.	55	.	.	.	97
CCc1ccc2nc(N)sc2c1	.	39	.	.	.	75
O=C(Nc1ccc2c(c1)OCO2)Nc1ccc(Cl)cc1Cl	.	28.1	.	.	.	63.6
OCC[C@H]1C[C@H](O)[C@@H](O)[C@]2(CCc3ccccc3CO2)O1	.	/	.	.	.	/

Source: PubChem BioAssay
